The list is not random: actives were taken first. Their share in the collection is about 1.7%.
GLP1R ag – qHTS of GLP-1 Receptor Agonists; Glucagon-like peptide 1 receptor (Homo sapiens), P43220; HEK293 GLP-1R CRE-luciferase, luminescence, 4-6 h; cells express a hypersensitive GLP-1R form; Potency, µM (titrated, usually from 45.6 µM), usual class: activators; actives 0.007% (n = 380,000)
Target sequence (P43220 whole entry, looked up): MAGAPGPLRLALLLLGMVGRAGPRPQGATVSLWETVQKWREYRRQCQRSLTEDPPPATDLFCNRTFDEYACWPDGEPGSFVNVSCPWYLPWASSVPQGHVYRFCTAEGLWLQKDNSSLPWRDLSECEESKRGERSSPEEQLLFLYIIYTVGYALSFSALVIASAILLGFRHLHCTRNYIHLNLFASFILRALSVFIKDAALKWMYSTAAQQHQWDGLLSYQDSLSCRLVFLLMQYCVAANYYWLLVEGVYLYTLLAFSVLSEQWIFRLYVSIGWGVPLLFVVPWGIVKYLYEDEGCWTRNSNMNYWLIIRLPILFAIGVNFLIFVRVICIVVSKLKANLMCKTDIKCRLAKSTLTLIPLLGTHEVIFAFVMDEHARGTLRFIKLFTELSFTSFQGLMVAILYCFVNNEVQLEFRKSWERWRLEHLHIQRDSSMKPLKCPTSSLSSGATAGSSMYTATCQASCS
GLP1R inv ag – qHTS of GLP-1 Receptor Inverse Agonists (Inhibition Mode) | Glucagon-like peptide 1 receptor (Homo sapiens), P43220 | HEK293 GLP-1R CRE-luciferase, luminescence, 24 h; GLP-1R form is constitutively active | Potency, µM (doses to about 38.3 µM), hits mostly inhibitors | actives 1.6% (n = 410,000) | AID 624417, 2012; further: nearly all actives have a fitted effect of over 55% in size
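Using stably transfected HEK293 (constitutively active GLP-1R, cAMP-luciferase reporter), compounds were incubated 24 hr and luciferase measured by luminescence.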
GLP1R cytotox – qHTS of GLP-1 Receptor Inverse Agonists: Cytotox Screen; HEK293 cAMP-luciferase reporter cells, luminescence, 24 h; AID 624418, 2012; Potency, µM (doses to about 38.3 µM), most hits filed as inhibitors; actives 0.13% (n = 410,000);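 further: loss of luciferase light is scored as toxicity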
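Compound-treated cells are incubated 24 hr at 37 deg C under 5% CO2 after a 12 hour attachment period, then luciferase detection reagent is added and luminescence is measured following 12 min at room temperature; lowered signal indicates toxicity.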
PTHR1 agonist – qHTS for PTHR1 Agonists: Primary Screen; Parathyroid hormone/parathyroid hormone-related peptide receptor (Homo sapiens), Q03431; HEK293 GP2 PTHR1 cells, GloSensor cAMP luminescence, 1 h; Potency, µM (titrated, usually from 115 µM), actives largely listed as activators; actives 0.075% (n = 410,000); further: nearly all actives have a fitted effect of over 55% in size
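HEK-293-derived GP2 cells expressing PTHR1 and a GloSensor cAMP reporter, 3,000/well, plated overnight, given luciferin plus IBMX (each 0.5 mM as added) for 1 h at 37 °C, then compound for 1 h at 37 °C. Luminescence was read after 15 min at room temperature.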
Of the large screens only hits and unclear results are named; the others gave an inactive call. The call rests on the fitted dose curve; in most records, active means well fitted curve in the direction sought with a large enough effect; inconclusive means small, poorly fitted or top-dose-only effect, or another doubt; inactive means no such curve, though single readings can be large; an effect the other way counts as inactive or inconclusive.

CN(C)C(=O)Oc1c(Cl)cc(Cl)c2ccccc12	GLP1R inv ag 11.2µM
Cc1ccc(C(=O)NCCSC2CCCCC2)cc1S(=O)(=O)Nc1ccccc1	GLP1R inv ag 11.2µM, GLP1R cytotox inconclusive
COc1c(C)cc(C(=O)C2CCCN(Cc3cccc(C)n3)C2)cc1C (stereo not given)	GLP1R inv ag 8.91µM
CCCN(CCC)CCc1c[nH]c2ccccc12	none (no result: GLP1R inv ag, GLP1R cytotox, PTHR1 agonist)
O=C(NCc1ccc2c(c1)CCN2C(=O)c1ccccc1)Nc1cccc(C(F)(F)F)c1	GLP1R inv ag 4µM (no result: GLP1R ag)
CCOc1cc(C2NCc3ccccc3-n3cccc32)ccc1OC (stereo not given)	GLP1R inv ag 10µM
COC(=O)C1=C(c2ccc(F)cc2OCc2ccccc2)C[C@@H]2CC[C@H]1N2C(=O)NCc1ccc(N(C)C)cc1	GLP1R inv ag 10µM
CCOC(=O)[C@]12Cc3cc(OC)ccc3[C@H]1N(Cc1ccccc1)C(=O)c1cc(F)c(F)cc12	GLP1R inv ag inconclusive
COc1ccccc1CNc1nc(NCc2ccccc2OC)c2sccc2n1	GLP1R inv ag 11µM, GLP1R cytotox inconclusive
CCC1CCCCN1S(=O)(=O)c1ccc(C(=O)N(CCCN(C)C)c2nc3cc4c(cc3s2)OCO4)cc1 (stereo not given)	GLP1R inv ag inconclusive, GLP1R cytotox inconclusive
C[C@]12CCC3C(CCC4=C(Cl)C(=O)CC[C@@]43C)C1CCC2O (stereo not given in full)	none (no result: GLP1R inv ag, GLP1R cytotox, PTHR1 agonist)
CC(C)(C)OC(=O)[C@H](Cc1ccccc1)NC(=O)c1nc[nH]c1C(=O)NC1CCN(C(=O)OC(C)(C)C)CC1	GLP1R inv ag 10µM, GLP1R cytotox inconclusive
COc1cccc(C(=O)N/N=C(/c2ccccc2)c2ccccn2)c1	GLP1R inv ag 7.9µM, GLP1R cytotox inconclusive
COc1ccc(CCNC(=O)c2c(N)n(CCN3CCOCC3)c3nc4ccccc4nc23)cc1OC	GLP1R inv ag 10µM
CC(C)CCn1c(N)c(C(=O)OCC2CCCO2)c2nc3ccccc3nc21 (stereo not given)	GLP1R inv ag 4µM
COC(=O)c1ccc(Nc2cc(C)nc3ccc(C)cc23)cc1	GLP1R inv ag 10µM, GLP1R cytotox inconclusive
Cc1[nH]c2ccc(OC(F)(F)F)cc2c1CCNCc1ccc(Cl)cc1	GLP1R inv ag 4µM, GLP1R cytotox inconclusive
O=C1Nc2cccnc2N(C(=O)CCl)c2ccccc21	GLP1R inv ag inconclusive, GLP1R cytotox inconclusive
CCOc1ccc2c3c1O[C@H]1[C@@H](O)C=C[C@H]4[C@@H](C2)N(C)CC[C@@]341	none (no result: GLP1R inv ag, GLP1R cytotox, PTHR1 agonist)
O=c1[nH]c(=O)n(C2CCCCCC2)c(O)c1C=NCC1CCCO1 (stereo not given)	none
c1ccc2c(c1)CSc1ccccc1C2C1=NCCN1 (stereo not given)	GLP1R inv ag inconclusive
C=CC[C@]1(O)CCC2C3CCC4=CCCCC4C3CCC21C (stereo not given in full)	none (no result: GLP1R inv ag, GLP1R cytotox, PTHR1 agonist)
CC1=C(C)/C(=N\OS(=O)(=O)c2ccccc2)C=CC1=O	GLP1R inv ag inconclusive, GLP1R cytotox inconclusive
CCCOP(=O)(OCCC)c1nc(-c2ccccc2)oc1NCc1ccccc1	GLP1R inv ag 10µM
COc1cc(C(=O)Oc2ccccc2/C=N/NC(=O)c2ccc(C)cc2)cc(OC)c1OC	GLP1R inv ag 1.6µM, GLP1R cytotox inconclusive
O=[N+]([O-])c1c(Cl)c(Cl)c(Cl)c(Cl)c1Cl	none
CN(C)C1(CNC(=O)Nc2ccc(Cl)c(Cl)c2)CCCCC1	GLP1R inv ag 3.98µM, GLP1R cytotox inconclusive
COc1ccc(CN2CCN(C(=O)Cn3c(=O)oc4cc(Cl)ccc43)CC2)c(OC)c1OC	GLP1R inv ag inconclusive
NS(=O)(=O)c1ccc(NC2=CC(=O)C(=O)c3ccccc32)cc1	GLP1R cytotox inconclusive
O=C(Nc1ccc(Br)cc1)c1cccc(S(=O)(=O)N2CCc3ccccc32)c1	GLP1R inv ag 2µM (no result: GLP1R ag)
C#CCn1cc(/C=N/Nc2nc3ccccc3[nH]2)c2ccccc21	GLP1R inv ag inconclusive, GLP1R cytotox inconclusive
CCCCCN1C(=O)c2ccccc2[C@@]2(C(=O)OCC)Cc3cc(OC)ccc3[C@@H]12	GLP1R inv ag 8.91µM, GLP1R cytotox inconclusive
O=C(Nc1ccc(Br)cc1)c1ccc(F)c(S(=O)(=O)N2CCCc3ccccc32)c1	GLP1R inv ag 3.2µM (no result: GLP1R ag)
CCCCCCN1C[C@@H](n2cc(C3CC3)nn2)[C@H](O)C[C@@H]1c1ccc(C)cc1	GLP1R inv ag 4µM, GLP1R cytotox inconclusive
N=c1c2c(-c3ccccc3)c(-c3ccccc3)n(Cc3ccco3)c2ncn1CCCN1CCOCC1	GLP1R inv ag inconclusive, GLP1R cytotox inconclusive
C=C1C(=O)C23C(O)C1CCC2C12CCCC(C)(COC(C)=O)C1C(O)C3(O)OC2 (stereo not given)	GLP1R inv ag inconclusive, GLP1R cytotox 2.5µM
CCN(CC)c1nc2ccccc2nc1C(=O)Nc1cccc(C(C)=O)c1	GLP1R inv ag inconclusive (no result: GLP1R ag)
Cc1cc(N=Nc2ccccc2C)ccc1N	GLP1R inv ag 10µM
CC[N+](C)(CC)CCOC(=O)C(O)(c1ccccc1)c1ccccc1	none (no result: GLP1R inv ag, GLP1R cytotox, PTHR1 agonist)
Cc1[nH]c2ccc(OC(F)(F)F)cc2c1CCNCc1cccc([N+](=O)[O-])c1	GLP1R inv ag inconclusive, GLP1R cytotox inconclusive
O=c1[nH]c(=O)n(C2CCCCCC2)c(O)c1C=NCc1ccc(F)cc1	GLP1R inv ag 10µM
c1ccc(C2(N3CCCCC3)CCCCC2)cc1	none
COc1cc(Cn2c(=O)oc3ccc(C)cc32)ccc1OC(C)C	GLP1R inv ag inconclusive
CCOP(=O)(CCP(=O)(OCC)OCC)OCC.C[CH2][Sn]([Cl])([Cl])[CH2]C	GLP1R inv ag inconclusive, GLP1R cytotox 13µM
O=c1c2ccccc2nc(/C=C/c2ccccc2O)n1-c1ccc(Br)cc1	none (no result: GLP1R ag)
CCn1c(C)nc2cc(C(=O)N/N=C(\C)c3ccc(OC)cc3O)ccc21	GLP1R inv ag inconclusive, GLP1R cytotox inconclusive
CCOC(=O)c1c(C)n(-c2ccc(OC)cc2)c2ccc(O)c(CN(C)C)c12	GLP1R inv ag 5.62µM, GLP1R cytotox inconclusive
CCCCCc1cc(O)c2c(c1)OC(C)(C)C1CC=C(C)CC21 (stereo not given)	none (no result: GLP1R inv ag, GLP1R cytotox, PTHR1 agonist)
O=c1cc(CN2CCN(S(=O)(=O)c3cccc(Cl)c3)CC2)c2ccc(O)cc2o1	GLP1R inv ag inconclusive
c1ccc(N2CCN(c3nc(NCc4ccco4)c4ccccc4n3)CC2)cc1	GLP1R inv ag 7.1µM, GLP1R cytotox inconclusive
O=C(NN=Cc1ccc(N(CCCl)CCCl)cc1)C(=O)c1c[nH]c2ccccc12	GLP1R inv ag 5.62µM
COC(=O)C1=CN(c2ccc(C(C)(C)C)cc2)C(N)=C(C#N)C1c1cccc([N+](=O)[O-])c1 (stereo not given)	GLP1R inv ag inconclusive (no result: GLP1R ag)
COC(=O)C1=C(c2ccc(F)cc2OCc2ccccc2)C[C@@H]2CC[C@H]1N2C(=O)NCCc1ccc(F)cc1	GLP1R inv ag 7.08µM
